Hsp90 block: displaces geldanamycin probe from tumor Hsp90; P07900; actives 0.35% (n = 64,000); NCI-N417 lysate Hsp90, Cy3B-geldanamycin FP displacement; inhibition, % at 30 µM; AID 429;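 active = inhibition above 50%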
DUSP1 inh: inhibitors of human MKP-1 phosphatase; recombinant MKP-1, OMFP hydrolysis fluorescence; inhibition, %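 (compounds tested at a single concentration somewhere between 10 and 100 µM)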; actives 0.15% (n = 65,000);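 active = inhibition above about 50%, limit read from the data; inconclusive = inhibition over screen mean plus 3 SD, below that limit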
BAP1 inh: inhibitors of human BAP1 deubiquitinase | Q92560 | recombinant BAP1, Ub-AMC hydrolysis fluorescence kinetic; hits give low values | calls only at 20 µM | actives 0.48% (n = 72,000) | AID 436;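 active = activity remaining at or below 50% of control, provided the compound also passes the data quality filters; inactive = the rest, including low values that fail the filters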
Target sequence (Q92560 whole entry, looked up): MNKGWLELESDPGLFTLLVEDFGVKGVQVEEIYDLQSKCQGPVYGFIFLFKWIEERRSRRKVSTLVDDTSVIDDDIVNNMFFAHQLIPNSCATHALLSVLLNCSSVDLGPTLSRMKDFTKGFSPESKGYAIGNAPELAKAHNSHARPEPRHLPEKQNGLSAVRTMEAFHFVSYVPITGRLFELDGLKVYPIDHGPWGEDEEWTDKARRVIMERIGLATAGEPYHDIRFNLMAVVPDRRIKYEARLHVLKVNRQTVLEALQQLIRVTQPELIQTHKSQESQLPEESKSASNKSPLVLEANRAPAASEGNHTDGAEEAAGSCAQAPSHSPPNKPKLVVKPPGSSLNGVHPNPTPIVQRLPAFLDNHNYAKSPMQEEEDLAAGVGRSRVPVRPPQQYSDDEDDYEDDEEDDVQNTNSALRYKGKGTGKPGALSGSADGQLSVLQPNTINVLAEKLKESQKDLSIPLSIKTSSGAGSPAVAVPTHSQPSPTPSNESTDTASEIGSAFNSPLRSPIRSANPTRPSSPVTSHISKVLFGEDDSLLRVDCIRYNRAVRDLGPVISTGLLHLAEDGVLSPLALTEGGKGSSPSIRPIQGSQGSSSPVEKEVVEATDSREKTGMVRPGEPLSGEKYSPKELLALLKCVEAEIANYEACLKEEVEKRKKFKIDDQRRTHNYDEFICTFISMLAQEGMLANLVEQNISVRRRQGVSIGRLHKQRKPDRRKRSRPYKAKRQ
Cdc25B block: inhibitors of human Cdc25B phosphatase; P30305; recombinant Cdc25B, OMFP fluorescence Ex485/Em525; inhibition, %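 (compounds tested at 10 µM final in the well)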; actives 0.1% (n = 65,000); in the data active = inhibition above about 50%
Large screens that a line does not name were inactive. The list is not random: actives were taken first. Their share in the collection is about 1%.

Cc1ccc(Nc2ncc3c(n2)CC(c2ccco2)CC3=O)c(C)c1 (centres undefined)	Cdc25B block 78.3
COc1cc(OC)cc(-n2nc(C(=O)NCCCN3CCOCC3)c3ccccc3c2=O)c1	Cdc25B block 75.7
Nc1cc(N)c(OCC(F)(F)F)cc1OCC(F)(F)F	Hsp90 block 89.2
N#CC(c1nc2ccccc2nc1N1CCCCC1)S(=O)(=O)c1ccc(Cl)cc1 (centres undefined)	BAP1 inh active
O=C(Cn1nnc(-c2ccccc2)n1)OCc1ccccc1	Cdc25B block 72.1
CCOC(=O)c1oc2c(C)c(O)ccc2c(=O)c1-c1nncn1-c1ccccc1	none
O=C(Nc1cc(NC(=O)C2CCCCC2)cc(-c2nc3ccccc3o2)c1)C1CCCCC1	none (no result: Hsp90 block, DUSP1 inh, Cdc25B block)
CCOC(=O)N1CCC(NC(=O)c2cccn3c(=O)c4cc(Br)ccc4nc23)CC1	DUSP1 inh 52.9
Cc1ccc(C2C(N3C(=O)c4ccc([N+](=O)[O-])cc4C3=O)C(=O)N2c2ccc(C)c(F)c2)cc1 (centres undefined)	none (no result: Hsp90 block, DUSP1 inh, Cdc25B block)
Cc1cc(O)cc(O)c1-c1onc(C(F)(F)F)c1-c1cscn1	Hsp90 block 68.6
O=c1[nH]c2cc3c(cc2cc1CN(Cc1ccccc1)Cc1nnnn1Cc1ccco1)OCCO3	none
N#CC1=C(N)N2C(=C(C#N)C13CCCCC3)SC1CCCCC12O (centres undefined)	Cdc25B block 62.8
COc1ccc(S(=O)(=O)N(C)CC(=O)N2CCC(C(N)=O)CC2)cc1Cl	Hsp90 block 73.4
Cc1ccccc1NC(=O)C(c1ccc([N+](=O)[O-])cc1)N1CCOCC1 (centres undefined)	none (no result: Hsp90 block, DUSP1 inh, Cdc25B block)
COc1ccc(OC)c(NC(=O)CSc2nnc(Cc3cccn3C)n2CCc2ccccc2)c1	DUSP1 inh 65.4
CCn1c(SCC(=O)Nc2nc3ccc(OC)cc3s2)nc2c1c(=O)n(C)c(=O)n2C	DUSP1 inh 50.0
O=C1C(=O)N(Cc2cccnc2)C(c2ccc(Br)cc2)/C1=C(\O)c1ccccc1 (centres undefined)	none (no result: Hsp90 block, DUSP1 inh, Cdc25B block)
COc1ccc(C2C(C(C)=O)=C(C)N=c3s/c(=C\c4cc(C)n(C)c4C)c(=O)n32)c(OC)c1 (centres undefined)	none
Cc1ccc(C(=O)Nc2ccc(S(=O)(=O)O)c3cc(S(=O)(=O)O)cc(S(=O)(=O)O)c23)cc1NC(=O)c1cccc(NC(=O)Nc2cccc(C(=O)Nc3cc(C(=O)Nc4ccc(S(=O)(=O)O)c5cc(S(=O)(=O)O)cc(S(=O)(=O)O)c45)ccc3C)c2)c1	BAP1 inh active (no result: DUSP1 inh, Cdc25B block)
CCCCCCCC/C=C\CCCCCCCC(=O)NCCO	none (no result: DUSP1 inh, Cdc25B block)
COc1ccc(S(=O)(=O)N(C)CC(=O)N2CCCCCC2)cc1OC	none
CCOC(=O)c1ccc(NC2c3ncccc3C(=O)N2Cc2ccc(F)cc2)cc1 (centres undefined)	DUSP1 inh 52.1
Cn1c(=O)[nH]c(=O)c2c1nc(SCC(=O)c1ccc(Cl)cc1)n2CCc1ccccc1	none (no result: Hsp90 block, DUSP1 inh, Cdc25B block)
CC(=O)NCCc1ccc(S(=O)(=O)NCc2ccc3c(c2)OCO3)cc1	none
Nc1nc(OCC(F)(F)F)cc(Oc2ccccc2F)n1	none
CCCCn1c(NC(=O)c2ccc(F)cc2)c(C#N)c2nc3ccccc3nc21	DUSP1 inh inconclusive, Cdc25B block 79.4 (not shown: BAP1 inh)
O=C(c1cccn2c(=O)c3ccc(Cl)cc3nc12)N1CCN(Cc2ccc3c(c2)OCO3)CC1	DUSP1 inh 64.1 (not shown: BAP1 inh)
CC1(C)Cc2ccccc2C(CCl)=N1	none (no result: Hsp90 block, DUSP1 inh, Cdc25B block)
CCOc1ccc2nc(NC(=O)CSc3nc4c(c(=O)n(C)c(=O)n4C)n3C(C)C)sc2c1	none
O=C(CN1CCN(Cc2ccccc2)CC1)N1CCCc2c1c(=O)oc1ccc(O)cc21	none
Oc1cc(O)c2c(c1)O[C@H](c1ccc(O)c(O)c1)[C@@H](O)C2	Hsp90 block 70.4 (no result: DUSP1 inh, Cdc25B block)
CCCc1cc2c(cc1NS(=O)(=O)c1ccc(CCNC(C)=O)cc1)OCO2	Hsp90 block 57.0
COc1cc(NS(=O)(=O)c2ccc(NC(=O)c3ccc(OC)c(OC)c3)cc2)ncn1	none (no result: Hsp90 block, DUSP1 inh, Cdc25B block)
CCOC(=O)C1=C(C)Nc2nnnn2C1c1ccc(OC(=O)c2ccccc2)cc1 (centres undefined)	none (no result: Hsp90 block, DUSP1 inh, Cdc25B block)
CCN(CC)CCCN1C(=O)C(=O)/C(=C(/O)c2ccc3c(c2)OCCO3)C1c1ccc(C)o1 (centres undefined)	BAP1 inh active
Cc1ccc(-n2nc3cc(C)c(NC(=O)c4ccc(Br)cc4)cc3n2)cc1	none (no result: Hsp90 block, DUSP1 inh, Cdc25B block)
COc1ccc(N2C(=O)CSC23C(=O)N2CCCc4cccc3c42)cc1 (centres undefined)	Hsp90 block 66.7
CC(=O)c1ccc(NC(=O)CSc2nnc(Cc3cccn3C)n2-c2ccc(F)cc2)cc1	Hsp90 block 87.3
O=C(Cn1nnc(-c2ccccc2)n1)OCc1csc(-c2ccccc2)n1	none
Cc1ccc(C)c(-n2nnnc2SCC(=O)c2ccc3c(c2)NC(=O)CO3)c1	DUSP1 inh 52.3 (not shown: BAP1 inh)
O=C(Nc1cccnc1Cl)c1nn2c(C(F)(F)F)cc(-c3cc(Br)cs3)nc2c1Br	none (no result: Hsp90 block, DUSP1 inh, Cdc25B block)
Cc1ccc(S(=O)(=O)NCCSc2nnnn2-c2cc(C)ccc2C)cc1	none
Cc1cccc(S(=O)(=O)c2c(N)n(Cc3ccco3)c3nc4ccccc4nc23)c1	none
Cc1cccc(NC(=O)c2cc(=O)c3ccccc3o2)c1C	none (no result: Hsp90 block, DUSP1 inh, Cdc25B block)
Nc1c(S(=O)(=O)c2cccc(Cl)c2)c2nc3ccccc3nc2n1/N=C/c1ccc(O)c(O)c1	Hsp90 block 58.7 (not shown: BAP1 inh)
Cc1nc2ccc(S(=O)(=O)NC(C(=O)NCc3ccco3)C(C)C)cc2s1 (centres undefined)	Cdc25B block 60.4
CCOC(=O)C(CC)n1cnc2sc3c(c2c1=O)CCC3 (centres undefined)	Cdc25B block 83.5
Cc1cc(OC(=O)c2ccccc2)cc2c(=O)c3ccccc3sc12	none (no result: Hsp90 block, DUSP1 inh, Cdc25B block)
CC(=O)Nc1nnc(-c2ccc3c(c2)CCCC3)o1	none
Cc1cccc(Nc2ncc3c(n2)CC(C)CC3=O)c1 (centres undefined)	none
COc1ccc(-n2c(SCC(=O)N3CCCC3)nc3c([nH]c4ccccc43)c2=O)cc1	DUSP1 inh 54.2
CCn1nnc(NC(=O)COc2cc(C)ccc2C(C)C)n1	Hsp90 block 71.6
CCOC(=O)C(C)n1cnc2sc3c(c2c1=O)CCC3 (centres undefined)	none
O=C1NCCCc2c1oc1ccc(O)cc21	Cdc25B block 50.4
CCCCCCn1c(SCCOC)nc2c1c(=O)[nH]c(=O)n2C	none
O=c1ccc2ccc(O)c(O)c2o1	Hsp90 block 69.4 (no result: DUSP1 inh, Cdc25B block)
CCn1c(=O)c2cc(C(=O)N3CCN(C(=O)c4ccco4)CC3)sc2c2ccccc21	BAP1 inh active
CCOC(=O)c1oc2c(O)c(O)ccc2c(=O)c1-c1nncn1-c1ccccc1	Hsp90 block 60.6
COc1cccc(C2C(N3C(=O)c4ccccc4C3=O)C(=O)N2c2ccc(C)cc2C)c1 (centres undefined)	none (no result: Hsp90 block, DUSP1 inh, Cdc25B block)
O=C(Nc1ccc(Br)cc1)c1nc[nH]c1C(=O)O	none (no result: Hsp90 block, DUSP1 inh, Cdc25B block)
CCCn1c2c(c(O)c(C(=O)Nc3nccs3)c1=O)CCCC2	none
CCCCCCCC/C=C\CCCCCCCC(=O)NCCc1ccc(O)c(O)c1	Hsp90 block 83.8, BAP1 inh active (no result: DUSP1 inh, Cdc25B block)
Cc1cc(C)cc(NC2=C(Cl)C(=O)N(c3ccc(Cl)cc3)C2=O)c1	none (no result: Hsp90 block, DUSP1 inh, Cdc25B block)
Cc1ccc(NC(=O)CSc2nnc(Cc3cccn3C)n2-c2ccc(F)cc2)cc1	none

Assay outcomes from PubChem BioAssay.
